In ChEMBL document CHEMBL3988442, “University of Dundee, Small-Polar-MMV Screening Library” (2021):

Key:
[1] = target: T1, Aspartate--tRNA(Asp/Asn) ligase (Mycobacterium tuberculosis (strain ATCC 25618 / H37Rv)) (UniProt P9WFW3); test: Assay for Asp RNA synthetase-1 from Mycobacterium tuberculosis; format: functional; parameters: scale not given: direction of the effect not stated beside the values; conditions: 30 µM; further: in the data most compounds retested in dose-response had high values
T1 sequence (whole entry): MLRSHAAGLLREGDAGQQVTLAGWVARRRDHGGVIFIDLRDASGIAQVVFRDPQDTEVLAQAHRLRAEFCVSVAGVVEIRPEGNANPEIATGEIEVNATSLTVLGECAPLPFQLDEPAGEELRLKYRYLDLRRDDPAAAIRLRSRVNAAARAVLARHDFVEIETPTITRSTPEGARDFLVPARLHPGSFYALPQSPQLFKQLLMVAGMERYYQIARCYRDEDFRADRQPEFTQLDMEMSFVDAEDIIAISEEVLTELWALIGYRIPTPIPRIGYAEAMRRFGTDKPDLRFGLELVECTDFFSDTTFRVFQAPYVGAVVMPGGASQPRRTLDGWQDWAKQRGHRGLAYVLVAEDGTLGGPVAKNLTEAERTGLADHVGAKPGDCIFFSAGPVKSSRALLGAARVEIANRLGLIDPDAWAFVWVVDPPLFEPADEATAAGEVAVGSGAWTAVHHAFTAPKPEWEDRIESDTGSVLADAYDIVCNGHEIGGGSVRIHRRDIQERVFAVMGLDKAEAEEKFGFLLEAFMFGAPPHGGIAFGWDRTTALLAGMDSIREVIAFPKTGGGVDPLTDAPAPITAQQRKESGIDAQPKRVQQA

[2] = target: Shiga toxin 2 (Escherichia coli O157:H7) (UniProt P09385+P09386); test: E. coli 0.157:H7 Shiga Toxin SOP - stx2 screening assay; format: functional; parameters: scale not given: direction of the effect not stated beside the values; conditions: 30 µM

| Compound | Percent Effect [1] | Percent Effect [2] |
| --- | --- | --- |
| CC(C)[C@H](NC(=O)NC1CCS(=O)(=O)C1)C(=O)Nc1cccnc1 (stereo partly drawn) | -0.929% | -52.8% |
| O=C(NCCN1CCCCC1)c1scnc1Cl | -1.07% | 30.3% |
| CC1CCCCN1C(=O)CN1CCN(c2ccc3nncn3n2)CC1 (stereo not drawn) | 0.945% | -8.03% |
| COc1ccc(Cc2cccc(C3CCN(C)CC3)n2)cc1 | -1.77% | -4.18% |
| COC[C@@H]1CC[C@H]2[C@H](CCN2S(=O)(=O)c2ccc(F)cc2)O1 | 8.74% | -4.21% |
| COCCO[C@H]1CCN(Cc2cccs2)[C@H]1Cc1cccnc1 | 0.0141% | 9.31% |
| O=C1CC(c2ccccc2)C2(CCN(Cc3ccccn3)CC2)N1 (stereo not drawn) | 2.57% | -17.4% |
| CC(C)CNC(=O)[C@H]1CCS(=O)(=O)[C@@H]2CN(Cc3cccc(Cl)c3)C[C@H]12 | -3.06% | -29.7% |
| O=C(NCc1ccco1)[C@H]1C[C@H]2OCC[C@H]2N(C(=O)c2ccncc2)C1 | 4.89% | 8.77% |
| Cc1noc(C2CCN(C(=O)CCNc3ncccn3)CC2)n1 | 0.856% | -36.4% |
| Cc1nc(CNC(=O)NCCc2ccc(N(C)C)cc2)cs1 | 6.93% | 16.6% |
| Cc1noc(C)c1CCC(=O)NC(C)c1nnc2n1CCC2 (stereo not drawn) | -0.635% | -3.03% |
| O=C(CN1CCCCC1Cn1cccn1)NC1CCN(C2CC2)CC1 (stereo not drawn) | 1.64% | 4.12% |
| Cc1scc(C(=O)N2CCC3(CCCN(C)C3=O)C2)c1-c1ccccc1 (stereo not drawn) | 2.02% | 8.94% |
| C=Cc1ccc(C(=O)N2CCCC(Nc3ccc(OC)cc3)C2)cc1 (stereo not drawn) | 1.04% | -6.01% |
| COc1ccc(C)cc1CSCCn1nc2ccccn2c1=O | -3.83% | 6.71% |
| Cc1cc(C(=O)N[C@@H]2CCNC[C@H]2O)ccc1Cl | 2.13% | 14.6% |
| CNC(=O)N1C[C@H]2CC[C@@]3(N=C(c4ccccc4)NC3=O)[C@H]2C1 | 4.9% | -20.9% |
| CSc1ncccc1C(=O)N1C[C@H]2CC[C@@H]1CN(c1ncccn1)C2 | 4.84% | -56.4% |
